In PubChem BioAssay (NCI):
The panel holds about 79,000 compounds, 15% with a hit somewhere; the sample as a whole holds those more often. Calls of active or inactive are those of the source. Rule as the data show it: active = growth inhibition above about 70%; inactive = the rest.

What was measured:
[1] = NCI Yeast Anticancer Drug Screen. Data for the rad50 strain (AID 155);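 also: 0% = growth of vehicle-only cultures of the same strain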; conditions: S. cerevisiae rad50 strain growth inhibition; at 50.0 µM; active compounds read high
Summary of the method: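 Relative growth inhibition (compound vs vehicle) was measured in yeast with a defined repair-gene alteration.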

[2] = NCI Yeast Anticancer Drug Screen. Data for the mec2-1 strain (AID 157); conditions: S. cerevisiae mec2-1 strain, at 50.0 µM, active compounds read high
Summary of the method: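 mec2-1 yeast strain, carrying an alteration in DNA damage repair or cell cycle control, was exposed to compounds; growth inhibition was measured relative to vehicle-treated controls.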

[3] = NCI Yeast Anticancer Drug Screen. Data for the sgs1 mgt1 strain (AID 161);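 also: 0% = growth of cultures given vehicle only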; conditions: S. cerevisiae sgs1 mgt1 strain, at 50.0 µM, active compounds read high
Summary of the method: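 Growth of a repair-deficient yeast mutant was monitored after compound treatment and expressed as inhibition relative to vehicle-treated cultures.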

[4] = NCI Yeast Anticancer Drug Screen. Data for the cln2 rad14 strain (AID 165);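 also: 0% = growth equal to vehicle treated cultures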; conditions: S. cerevisiae cln2 rad14 strain, at 50.0 µM, active compounds read high
Summary of the method: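 Yeast carrying cln2 and rad14 alterations (cell cycle control and DNA damage repair) were exposed to compounds. Growth inhibition was measured against vehicle-treated controls.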

[5] = NCI Yeast Anticancer Drug Screen. Data for the bub3 strain (AID 167); conditions: S. cerevisiae bub3 mutant strain, at 50.0 µM, active compounds read high
Summary of the method: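 Screening used yeast with an engineered genetic alteration affecting cell cycle control. Compound-exposed cultures were compared with vehicle cultures, and reduced growth was taken as inhibition.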

[6] = NCI Yeast Anticancer Drug Screen. Data for the mlh1 rad18 strain (AID 175); conditions: S. cerevisiae mlh1 rad18 strain growth inhibition; at 50.0 µM; active compounds read high
Summary of the method: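 Growth inhibition of the yeast strain was measured after compound exposure and expressed relative to vehicle-treated controls. The strain carries defined defects in DNA damage repair.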

Measured: growth inhibition

Nc1ncc2c(n1)-c1ccccc1OC2NC1CC1 (centres undefined)
inactive: [1] 2.5% | [2] 12.1% | [3] -29.2% | [4] -5.55% | [5] -36.2% | [6] -4.65%

NC(=NC1CCCCC1)c1ccc(C(=O)OCC2CCCCC2)cc1
inactive: [1] 39.2% | [2] 12.6% | [3] 45.5% | [4] 19.9% | [5] 21.8% | [6] 26.4%

NC(=O)c1nnc2ccc(F)cc2c1N
inactive: [1] -35.2% | [2] -37% | [3] -23.2% | [4] -2.55% | [5] -9.35% | [6] -27.2%

CCOC(CN=C=S)OCC
inactive: [1] 4.25% | [2] -3.95% | [3] 16.6% | [4] 9.05% | [5] -3.35% | [6] 4.65%

CC(C)=C1CCC/C1=N\Nc1ccc([N+](=O)[O-])cc1[N+](=O)[O-]
inactive: [1] -5.9% | [2] -1.35% | [3] 0.15% | [4] -25.8% | [5] 4.6% | [6] -8.75%

O=c1c2ccccc2nnn1O
inactive: [1] 12.8% | [2] 0.2% | [3] 4.55% | [4] -23.1% | [5] -5.95% | [6] 6.45%

Cc1nc(-c2ccccc2)cc2c1c(=O)oc1ccccc12
inactive: [1] -14.7% | [2] -30.6% | [3] 4% | [4] 6.3% | [5] -5.4% | [6] -8.55%

C=CCOC(=O)NC(CCC(N)=O)C(=O)O (centres undefined)
inactive: [1] 19.7% | [2] 1.1% | [3] 14.7% | [4] 9.5% | [5] -1% | [6] 16.3%

O=c1n(CCCN2CCN(c3cccc(Cl)c3)CC2)nc2ccccn12
inactive: [1] 45.9% | [2] 11.4% | [3] 21.9% | [4] 19.8% | [5] -1.4% | [6] 8.35%

CCOC(=O)C(=N\Nc1ccccc1Br)/C(C)=N\NC(N)=S
inactive: [1] 50% | [2] 19.6% | [3] 56.9% | [4] 14.7% | [5] 9.3% | [6] 33%

CC(C)=CCc1c(C)cc2cc3c(c(O)c2c1O)C(O)=CC(=O)C3(CC=C(C)C)C/C=C(\C)CO (centres undefined)
inactive: [1] 54.6% | [2] 37% | [3] 52.5% | [4] 47.2% | [5] 48.9% | [6] 46.1%

CNc1ncnc2nc[nH]c12
inactive: [1] 16.2% | [2] -6.85% | [3] 2.9% | [4] -3.15% | [5] -8.5% | [6] 14.9%

CO/C=C/CCCNCc1ccccc1
inactive: [1] -4.5% | [2] -27.4% | [3] 20.6% | [4] 9.7% | [5] 6.3% | [6] 1.2%

CSC1(C)C(=O)Nc2ccc(C(F)(F)F)cc21 (centres undefined)
inactive: [1] 9.35% | [2] 4.8% | [3] -0.05% | [4] 17.7% | [5] -6.15% | [6] 0.1%

Cc1ccc(NC(=O)c2ccccc2)cc1
inactive: [1] 3.75% | [2] 4.7% | [3] -2.55% | [4] -16% | [5] 2.05% | [6] -0.3%

CN(C)C(=O)c1ccc[n+](CC(=O)Nc2ccccc2)c1
inactive: [1] 0.7% | [2] -3.85% | [3] 13.1% | [4] -1.25% | [5] 4.05% | [6] -4.4%

O=C(C[n+]1ccccc1CCCO)c1ccc(F)cc1
inactive: [1] 3.55% | [2] -19.7% | [3] 4.6% | [4] 28.3% | [5] 3% | [6] 8.45%

COc1cc(CO)c(CC(=O)NCCCc2ccccc2)cc1OC
inactive: [1] 37.8% | [2] -44.5% | [3] -12.5% | [4] -2.85% | [5] -14.2% | [6] -47.5%

C/C=C(\Cl)C(OC(C)=O)OC(C)=O
inactive: [1] -1.45% | [2] -0.2% | [3] -6.15% | [4] -6.8% | [5] 18.4% | [6] 2.55%

O/N=C(/Cc1ccccc1)CC(O)(C(F)(F)F)C(F)(F)F
active: [1] 90.8% | [2] 89.5% | [3] 87% | [4] 85.8% | [5] 86.7% | [6] 94.3%

Nc1nnc(-c2ccccc2)s1
inactive: [1] -11.8% | [2] 5.95% | [3] 2.2% | [4] 13.8% | [5] 5.85% | [6] 5.05%

COc1cc([N+](=O)[O-])ccc1C(=O)NC(CCC(=O)O)C(=O)O (centres undefined)
inactive: [1] -12.6% | [2] -19.9% | [3] 19.1% | [4] -20.4% | [5] 28.6% | [6] -22.1%

COc1c(-c2ccc(F)cc2)oc2c(CC(=O)O)cccc2c1=O
inactive: [1] -0.35% | [2] -19.2% | [3] -27.1% | [4] 3.2% | [5] -7.6% | [6] -26.5%

O=C1NC(N2CCOCC2)=N/C1=C\c1ccccc1O
inactive: [1] -1.3% | [2] -26% | [3] -7.8% | [4] -8.65% | [5] 16.1%
active: [6] 81.2%

c1ccc(SCCP(CCP(c2ccccc2)c2ccccc2)c2ccccc2)cc1 (centres undefined)
inactive: [1] 34.9% | [2] 2.6% | [3] 14.3% | [4] 22.4% | [5] 37.8% | [6] 57.1%

CN(C)C1C(CO)OC(n2cnc3c(N)ncnc32)C1O (centres undefined)
inactive: [1] 21.2% | [2] 12.8% | [3] -19.4% | [4] 22% | [5] -11.8% | [6] -82.2%

CCSCC1C=CC(n2cnc3c(N)ncnc32)O1 (centres undefined)
inactive: [1] -10.3% | [2] -29.2% | [3] -22.1% | [4] -0.25% | [5] 5.55% | [6] 10.1%

Cc1ccc(S(=O)(=O)Oc2ccccc2NS(=O)(=O)c2ccccc2)cc1
active: [3] 76.5%
inactive: [1] 68.2% | [2] 53.2% | [4] 52.1% | [5] 13.5% | [6] 48.1%

Cc1ncc(CO)c(CN)c1O
inactive: [1] -0.55% | [2] -21.4% | [3] -38% | [4] -23.4% | [5] -28.4% | [6] -1.75%

Clc1cccc(N2CCN(CCN3CCc4c([nH]c5ccccc45)C3c3cccnc3)CC2)c1 (centres undefined)
inactive: [1] 2.2% | [2] -21.7% | [3] -7.85% | [4] 9.45% | [5] -9.75% | [6] -12%

CC(C)CN(CC(=O)NC(=O)c1ccccc1)CC(C)C
inactive: [1] -2.1% | [2] -10.1% | [3] -12.2% | [4] -37.9% | [5] -4% | [6] -3.8%

CCOC(=O)C1CCCC1S(=O)(=O)c1ccc(C)cc1 (centres undefined)
inactive: [1] -20% | [2] -15.3% | [3] -27.4% | [4] 21.9% | [5] 1.75% | [6] -3.5%

COC(=O)CCC(=O)Nc1cc(Cl)ccc1Cl
inactive: [1] -2.35% | [2] -16.1% | [3] -0.35% | [4] 6.45% | [5] -4.15% | [6] 6.3%

CNCCCCCCNc1cc(OC)cc2cccnc12
inactive: [1] 45% | [2] 18.7% | [3] 56% | [4] 7.05% | [5] 23.1% | [6] 58.8%

Cc1ccc(SCC(CF)OC(C)n2cnc3c(Cl)nc(N)nc32)cc1 (centres undefined)
inactive: [1] 14.3% | [2] 1.05% | [3] 30.6% | [4] 39.6% | [5] 41.7% | [6] -36.7%

O=C(/C=C/C(=O)NCCc1ccccc1)NCCc1ccccc1
inactive: [1] -13.4% | [2] 0.85% | [3] 9.15% | [4] -7.45% | [5] 46.4% | [6] 17.4%

c1ccc2c(c1)NC(C1OC3CCCN3C1C1Nc3ccccc3S1)S2 (centres undefined)
inactive: [1] -43.2% | [2] -6% | [3] -28.6% | [4] -1.5% | [5] -14.1% | [6] -24.4%

CC(O)C(F)(F)F (centres undefined)
inactive: [1] 18.2% | [2] -8.8% | [3] 7.65% | [4] 15.9% | [5] -3.75% | [6] 21.8%

Cc1ccc2ccccc2c1CC(=O)O
inactive: [1] 28.8% | [2] 36.6% | [3] 31.5% | [4] 31.7% | [5] 38.8% | [6] 39.2%
